# Reference: PubChem BioAssay AID1159580 (chemical genetic matrix, 2015)
# Where “and” joins values, the source holds several entries; their conditions need not be identical. Equal entries are not always repeated. In all, about 5,500 compounds went through this assay and about 2,000 (36%) were called active. Another 18% or so got no clear call; they are omitted. This is one part of the list. Unmarked numbers belong to inactive results. No stated cut-off is given here; in the data, active means normalized growth mostly below about 0.91 (no sharp cut-off); inconclusive means no clear call, values can overlap the other calls; inactive means mostly above about 0.92.
# Assay: chemical genetic growth profiling, strain panel (AID 1159580);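 further: tested at 20 µM; growth read once vehicle control cultures reached saturation at 30 °C; 1 = growth at the plate median or of vehicle wells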
# Settings: S. cerevisiae deletion strains, growth OD
# [1] = locus YHR030C, strain SLT2, stronger effect = lower value
# [2] = locus YHR079C, strain IRE1, stronger effect = lower value
# [3] = locus YJL095W, strain BCK1, stronger effect = lower value
# [4] = locus YJR066W, strain TOR1, stronger effect = lower value
# [5] = locus YLR113W, strain HOG1, stronger effect = lower value
# [6] = locus YNL183C, strain NPR1, stronger effect = lower value
# [7] = locus YOR231W, strain MKK1, stronger effect = lower value
# [8] = locus YPL256C, strain CLN2, stronger effect = lower value
smiles,measurement,setting,value
COc1cc(C)c2c(c1C=O)Oc1c(c(C)c(O)c3c1C(O)OC3=O)OC2=O (stereo unspecified),normalized growth,"locus YAL013W, strain DEP1, stronger effect = lower value",1
same,normalized growth,"locus YAL021C, strain ccr4, stronger effect = lower value",1.01
same,normalized growth,"locus YAL026C, strain drs2, stronger effect = lower value",1.02
same,normalized growth,"locus YAL030W, strain snc1, stronger effect = lower value",1.02
same,normalized growth,"locus YBL061C, strain skt5, stronger effect = lower value",1.02
same,normalized growth,"locus YBR009C, strain hhf1, stronger effect = lower value",1.03
same,normalized growth,"locus YBR021W, strain FUR4, stronger effect = lower value",1.01
same,normalized growth,"locus YBR023C, strain chs3, stronger effect = lower value",1.05
same,normalized growth,"locus YBR171W, strain sec66, stronger effect = lower value",1.02
same,normalized growth,"locus YBR229C, strain ROT2, stronger effect = lower value",0.949
same,normalized growth,"locus YBR231C, strain swc5, stronger effect = lower value",1.01
same,normalized growth,"locus YBR279W, strain paf1, stronger effect = lower value",1.01
same,normalized growth,"locus YCL011C, strain gbp2, stronger effect = lower value",1.03
same,normalized growth,"locus YCL016C, strain dcc1, stronger effect = lower value",1.03
same,normalized growth,"locus YCL029C, strain bik1, stronger effect = lower value",0.984
same,normalized growth,"locus YCL061C, strain MRC1, stronger effect = lower value",1.02
same,normalized growth,"locus YCL069W, strain vba3, stronger effect = lower value",1.01
same,normalized growth,"locus YCR088W, strain abp1, stronger effect = lower value",1.01
same,normalized growth,"locus YDL005C, strain med2, stronger effect = lower value",0.946
same,normalized growth,"locus YDL035C, strain GPR1, stronger effect = lower value",0.965
same,normalized growth,"locus YDL040C, strain nat1, stronger effect = lower value",1.01
same,normalized growth,"locus YDL074C, strain BRE1, stronger effect = lower value",0.959
same,normalized growth,"locus YDL101C, strain DUN1, stronger effect = lower value",0.99
same,normalized growth,"locus YDL185W, strain tfp1, stronger effect = lower value",0.972
same,normalized growth,"locus YDL192W, strain arf1, stronger effect = lower value",0.984
same,normalized growth,"locus YDR001C, strain nth1, stronger effect = lower value",1.01
same,normalized growth,"locus YDR069C, strain doa4, stronger effect = lower value",1
same,normalized growth,"locus YDR101C, strain arx1, stronger effect = lower value",0.981
same,normalized growth,"locus YDR137W, strain rgp1, stronger effect = lower value",1.06
same,normalized growth,"locus YDR150W, strain NUM1, stronger effect = lower value",0.994
same,normalized growth,"locus YDR159W, strain sac3, stronger effect = lower value",1.02
same,normalized growth,"locus YDR162C, strain NBP2, stronger effect = lower value",0.941
same,normalized growth,"locus YDR195W, strain ref2",0.924
same,normalized growth,"locus YDR297W, strain sur2, stronger effect = lower value",1.01
same,normalized growth,"locus YDR318W, strain mcm21, stronger effect = lower value",1
same,normalized growth,"locus YDR334W, strain swr1, stronger effect = lower value",1
same,normalized growth,"locus YDR335W, strain msn5, stronger effect = lower value",1.01
same,normalized growth,"locus YDR388W, stronger effect = lower value",0.997
same,normalized growth,"locus YDR392W, strain spt3, stronger effect = lower value",1
same,normalized growth,"locus YDR502C, strain sam2, stronger effect = lower value",1.04
same,normalized growth,"locus YEL003W, strain gim4, stronger effect = lower value",1.02
same,normalized growth,"locus YEL037C, strain rad23, stronger effect = lower value",1.02
same,normalized growth,"locus YEL061C, strain CIN8 (second series), stronger effect = lower value",1
same,normalized growth,"locus YEL061C, strain CIN8, stronger effect = lower value",0.974
same,normalized growth,"locus YER015W, strain faa2, stronger effect = lower value",1.01
same,normalized growth,"locus YER016W, strain bim1, stronger effect = lower value",1.02
same,normalized growth,"locus YER110C, stronger effect = lower value",0.981
same,normalized growth,"locus YER111C, strain swi4, stronger effect = lower value",1.01
same,normalized growth,"locus YER155C, strain BEM2 (second series), stronger effect = lower value",1.02
same,normalized growth,"locus YER155C, strain BEM2, stronger effect = lower value",0.995
same,normalized growth,"locus YER167W, strain BCK2, stronger effect = lower value",0.986
same,normalized growth,"locus YFR010W, strain ubp6, stronger effect = lower value",1.02
same,normalized growth,"locus YGL078C, strain dbp3, stronger effect = lower value",1.02
same,normalized growth,"locus YGL086W, strain mad1, stronger effect = lower value",1.01
same,normalized growth,"locus YGL167C, strain pmr1, stronger effect = lower value",1.01
same,normalized growth,"locus YGL173C, strain kem1, stronger effect = lower value",1.03
same,normalized growth,"locus YGL227W, strain vid30, stronger effect = lower value",1.02
same,normalized growth,"locus YGL240W, strain doc1, stronger effect = lower value",1.08
same,normalized growth,"locus YGL248W, strain PDE1, stronger effect = lower value",1.02
same,normalized growth,"locus YGL253W, strain hxk2, stronger effect = lower value",1.02
same,normalized growth,"locus YGR135W, strain pre9, stronger effect = lower value",1.06
same,normalized growth,"locus YGR252W, strain gcn5, stronger effect = lower value",1.05
same,normalized growth,"locus YHR013C, strain ard1, stronger effect = lower value",1.05
same,normalized growth,"locus YHR027C, strain rpn1, stronger effect = lower value",1.01
same,normalized growth,[1],0.992 and 0.99
same,normalized growth,"locus YHR079C, strain IRE1 (second series), stronger effect = lower value",0.991
same,normalized growth,[2],0.994
same,normalized growth,"locus YHR094C, strain hxt1, stronger effect = lower value",0.982
same,normalized growth,"locus YHR129C, strain ARP1, stronger effect = lower value",0.984
same,normalized growth,"locus YHR142W, strain chs7, stronger effect = lower value",1.05
same,normalized growth,"locus YHR200W, strain rpn10, stronger effect = lower value",0.999
same,normalized growth,"locus YIL066C, strain RNR3, stronger effect = lower value",0.97
same,normalized growth,"locus YIL073C, strain SPO22, stronger effect = lower value",1.06
same,normalized growth,"locus YIL125W, strain kgd1, stronger effect = lower value",0.984
same,normalized growth,"locus YIR030C, strain dcg1, stronger effect = lower value",0.982
same,normalized growth,"locus YJL092W, strain hpr5, stronger effect = lower value",1.01
same,normalized growth,"locus YJL095W, strain BCK1 (second series), stronger effect = lower value",1.02
same,normalized growth,[3],1.08 and 0.976
same,normalized growth,"locus YJL115W, strain asf1, stronger effect = lower value",1
same,normalized growth,"locus YJL129C, strain trk1, stronger effect = lower value",1.03
same,normalized growth,"locus YJL134W, strain LCB3, stronger effect = lower value",0.986
same,normalized growth,"locus YJL154C, strain vps35, stronger effect = lower value",1.02
same,normalized growth,"locus YJL164C, strain tpk1, stronger effect = lower value",1.03
same,normalized growth,"locus YJL166W, strain qcr8, stronger effect = lower value",1.03
same,normalized growth,"locus YJL168C, strain set2, stronger effect = lower value",0.993
same,normalized growth,"locus YJL187C, strain SWE1 (second series), stronger effect = lower value",0.988
same,normalized growth,"locus YJL187C, strain SWE1, stronger effect = lower value",1.02
same,normalized growth,[4],0.919
same,normalized growth,"locus YKL009W, strain mrt4, stronger effect = lower value",0.948
same,normalized growth,"locus YKL068W, stronger effect = lower value",0.983
same,normalized growth,"locus YKL085W, strain MDH1 (second series), stronger effect = lower value",0.968
same,normalized growth,"locus YKL085W, strain MDH1, stronger effect = lower value",0.968
same,normalized growth,"locus YKL160W, strain elf1, stronger effect = lower value",1.03
same,normalized growth,"locus YKL190W, strain CNB1, stronger effect = lower value",0.989
same,normalized growth,"locus YKR001C, strain vps1, stronger effect = lower value",0.991
same,normalized growth,"locus YKR026C, strain gcn3, stronger effect = lower value",1.01
same,normalized growth,"locus YKR091W, strain srl3, stronger effect = lower value",1.01
same,normalized growth,"locus YLL001W, strain dnm1, stronger effect = lower value",1.01
same,normalized growth,"locus YLL026W, stronger effect = lower value",1.02
same,normalized growth,"locus YLL041C, strain sdh2, stronger effect = lower value",1.01
same,normalized growth,"locus YLR027C, strain aat2, stronger effect = lower value",1
same,normalized growth,"locus YLR039C, strain RIC1, stronger effect = lower value",1.01
same,normalized growth,"locus YLR058C, strain SHM2, stronger effect = lower value",0.966
same,normalized growth,"locus YLR102C, strain apc9, stronger effect = lower value",0.986
same,normalized growth,[5],0.956
same,normalized growth,"locus YLR221C, strain rsa3, stronger effect = lower value",1.03
same,normalized growth,"locus YLR258W, strain gsy2, stronger effect = lower value",1.03
same,normalized growth,"locus YLR262C, strain YPT6 (second series), stronger effect = lower value",1.06
same,normalized growth,"locus YLR268W, strain sec22, stronger effect = lower value",0.975
same,normalized growth,"locus YLR320W, strain mms22, stronger effect = lower value",1.06
same,normalized growth,"locus YLR330W, strain CHS5, stronger effect = lower value",0.983
same,normalized growth,"locus YLR342W, strain FKS1 (second series), stronger effect = lower value",0.99
same,normalized growth,"locus YLR342W, strain FKS1, stronger effect = lower value",1.03
same,normalized growth,"locus YLR357W, strain rsc2, stronger effect = lower value",0.997
same,normalized growth,"locus YLR370C, strain arc18, stronger effect = lower value",1.02
same,normalized growth,"locus YLR371W, strain rom2, stronger effect = lower value",0.972
same,normalized growth,"locus YLR384C, strain iki3, stronger effect = lower value",1.01
same,normalized growth,"locus YLR418C, strain cdc73, stronger effect = lower value",1.05
same,normalized growth,"locus YML016C, strain PPZ1, stronger effect = lower value",0.985
same,normalized growth,"locus YML032C, strain rad52, stronger effect = lower value",0.985
same,normalized growth,"locus YML120C, strain ndi1, stronger effect = lower value",1.02
same,normalized growth,"locus YML124C, strain tub3, stronger effect = lower value",0.996
same,normalized growth,"locus YMR058W, strain fet3, stronger effect = lower value",0.996
same,normalized growth,"locus YMR078C, strain ctf18, stronger effect = lower value",0.995
same,normalized growth,"locus YMR125W, strain sto1, stronger effect = lower value",0.999
same,normalized growth,"locus YMR129W, stronger effect = lower value",1.01
same,normalized growth,"locus YMR205C, strain PFK2, stronger effect = lower value",1.03
same,normalized growth,"locus YMR223W, strain ubp8, stronger effect = lower value",1
same,normalized growth,"locus YMR231W, strain pep5, stronger effect = lower value",1.02
same,normalized growth,"locus YMR307W, strain GAS1, stronger effect = lower value",0.922
same,normalized growth,"locus YNL067W, strain RPL9B, stronger effect = lower value",1
same,normalized growth,"locus YNL071W, strain lat1, stronger effect = lower value",1.02
same,normalized growth,"locus YNL128W, strain TEP1, stronger effect = lower value",0.918
same,normalized growth,[6],0.935
same,normalized growth,"locus YNL209W, strain ssb2, stronger effect = lower value",1
same,normalized growth,"locus YNL233W, strain BNI4, stronger effect = lower value",1.02
same,normalized growth,"locus YNL248C, strain rpa49, stronger effect = lower value",1.05
same,normalized growth,"locus YNL250W, strain rad50, stronger effect = lower value",0.984
same,normalized growth,"locus YNL271C, strain bni1, stronger effect = lower value",0.989
same,normalized growth,"locus YNL298W, strain CLA4, stronger effect = lower value",0.987
same,normalized growth,"locus YNL307C, strain MCK1, stronger effect = lower value",1
same,normalized growth,"locus YNL322C, strain KRE1 (second series), stronger effect = lower value",1.01
same,normalized growth,"locus YNR049C, strain mso1, stronger effect = lower value",1.02
same,normalized growth,"locus YNR052C, strain pop2, stronger effect = lower value",1.02
same,normalized growth,"locus YOL012C, strain htz1",0.777
same,normalized growth,"locus YOL147C, strain pex11, stronger effect = lower value",0.991
same,normalized growth,"locus YOR001W, strain rrp6, stronger effect = lower value",1.03
same,normalized growth,"locus YOR061W, strain CKA2, stronger effect = lower value",0.952
same,normalized growth,"locus YOR069W, strain VPS5, stronger effect = lower value",0.992
same,normalized growth,"locus YOR070C, strain gyp1, stronger effect = lower value",1.01
same,normalized growth,"locus YOR080W, strain dia2, stronger effect = lower value",1.02
same,normalized growth,"locus YOR083W, strain WHI5, stronger effect = lower value",1.03
same,normalized growth,"locus YOR106W, strain vam3, stronger effect = lower value",1.03
same,normalized growth,"locus YOR136W, strain idh2, stronger effect = lower value",0.987
same,normalized growth,"locus YOR144C, strain elg1, stronger effect = lower value",0.99
same,normalized growth,"locus YOR184W, strain ser1, stronger effect = lower value",0.959
same,normalized growth,[7],0.975
same,normalized growth,"locus YOR265W, strain rbl2, stronger effect = lower value",1.01
same,normalized growth,"locus YOR270C, strain vph1, stronger effect = lower value",1.15
same,normalized growth,"locus YOR290C, strain snf2, stronger effect = lower value",1.01
same,normalized growth,"locus YOR316C, strain cot1, stronger effect = lower value",1
same,normalized growth,"locus YPL051W, strain arl3, stronger effect = lower value",1.04
same,normalized growth,"locus YPL055C, strain LGE1, stronger effect = lower value",0.899
same,normalized growth,"locus YPL078C, strain atp4, stronger effect = lower value",1.03
same,normalized growth,"locus YPL106C, strain sse1, stronger effect = lower value",1.02
same,normalized growth,"locus YPL240C, strain hsp82, stronger effect = lower value",1.01
same,normalized growth,"locus YPL241C, strain CIN2, stronger effect = lower value",0.995
same,normalized growth,[8],0.974
same,normalized growth,"locus YPR119W, strain clb2, stronger effect = lower value",1
same,normalized growth,"locus YPR141C, strain kar3, stronger effect = lower value",0.979
same,normalized growth,"locus YPR163C, strain tif3, stronger effect = lower value",1
same,normalized growth,"locus YPR167C, strain met16, stronger effect = lower value",1.02
same,normalized growth,"strain wtn01, stronger effect = lower value",0.976
CC(=O)Oc1cc(C)c2c(c1C=O)Oc1c(c(C)c(OC(C)=O)c3c1C(OC(C)=O)OC3=O)OC2=O (stereo unspecified),normalized growth,[1],0.877
same,normalized growth,[2],0.883
same,normalized growth,[3],0.905
same,normalized growth,[4],0.857
same,normalized growth,[5],0.821 (active)
same,normalized growth,[6],0.853
same,normalized growth,[7],0.876
same,normalized growth,[8],0.829
